Results on 19 molecules are retold here after PubChem BioAssay (EPA / NIEHS).

Experiment [1] in a line: ATG_TAL_CIS: Attagene CIS-FACTORIAL HepG2 Assay for human TAL Basal Promoter (AID 2282966).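 Also: background control endpoint measuring basal TAL promoter reporter mRNA not a specific factor.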 As to conditions: HepG2 Attagene cis-factorial TAL promoter reporter; actives raise or lower the signal. The procedure, abridged:
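HepG2, transient MRTU transfection, 24 h compound exposure; RNA → oligo(dT) RT → PCR → 6-FAM primer extension → HpaI digest → CE fluorescence. Bidirectional curve fit vs DMSO. Background-control readout.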

Experiment [2] can be described thus: ATG_TGFb_CIS: Attagene CIS-FACTORIAL HepG2 Assay for human Transforming Growth Factor (TGF) (AID 2282967). As to conditions: HepG2 Attagene CIS TGFb reporter, mRNA transcription; actives raise or lower the signal. The procedure, abridged:
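After a 24-hour incubation with compound, transfected HepG2 cells were lysed for RNA; reporter cDNA was amplified, fluorescently end-labeled and separated by CE. DMSO served as baseline for bidirectional fits.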

Experiment [3] is described as follows: ATG_VDRE_CIS: Attagene CIS-FACTORIAL HepG2 Assay for human Vitamin D Receptor Element (VDRE) (AID 2282968). As to conditions: HepG2 VDRE cis-reporter transcription, actives raise or lower the signal. The procedure, abridged: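 Readout is VDRE-driven reporter mRNA reflecting endogenous factor activity in human HepG2 cells, sampled 24 h post-dose. Quantification used labelled RT-PCR products separated by capillary electrophoresis; bidirectional analysis relative to DMSO.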

Experiment [4] concerns the target Nuclear receptor subfamily 1 group I member 3 (Homo sapiens) (UniProt Q14994). Kind of experiment: ATG_CAR_TRANS: Attagene TRANS-FACTORIAL HepG2 Assay for human Constitutive Androstane Receptor (CAR) (AID 2282969; active = hit-call score of the fitted dose curve at least 0.9, where 1 is the maximum;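 also: activators raise reporter mRNA above DMSO so AC50 marks induction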). As to conditions: HepG2 Attagene TRANS-FACTORIAL CAR reporter. The procedure, abridged:
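Signal is reporter mRNA induction relative to DMSO, measured 24 h after dosing by RT-PCR with fluorescent primer extension and capillary electrophoresis. Human HepG2 liver cells carried transiently transfected chimeric NR-Gal4/GAL4-UAS reporter constructs.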

For experiment [5], the target named is X-box-binding protein 1 (Homo sapiens) (UniProt P17861). Kind of experiment: ATG_Xbp1_CIS: Attagene CIS-FACTORIAL HepG2 Assay for human X-box Binding Protein 1 (XBP1) (AID 2282972). As to conditions: HepG2 XBP1 cis-element reporter, Attagene multiplex; actives raise or lower the signal. The procedure, abridged:
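Changes in reporter transcript abundance, read by RT-PCR and capillary electrophoresis, reflect endogenous transcription factor activity. Transfected HepG2 cells received compound for 24 hours; DMSO defined baseline for bidirectional analysis.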

In experiment [6] the target is Androgen receptor (Homo sapiens) (UniProt P10275). Kind of experiment: ATG_AR_TRANS: Attagene TRANS-FACTORIAL HepG2 Assay for human Androgen Receptor (AR) (AID 2282973; active = hit-call score of the fitted dose curve at least 0.9, where 1 is the maximum). Particulars: HepG2 Attagene TRANS-FACTORIAL AR reporter transcription. The procedure, abridged:
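Readout is reporter transcript abundance, quantified by fluorescent RT-PCR products separated on capillary electrophoresis. Human HepG2 liver cells carried transiently transfected NR-Gal4 chimera plus GAL4-UAS reporter constructs and were dosed for 24 h; activity scored upward versus DMSO.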

A short description of experiment [7]: ATG_M_19_TRANS: Attagene TRANS-FACTORIAL HepG2 Assay for M19 Transcription Factor (Internal Marker) (AID 2282974; active = hit-call score of the fitted dose curve at least 0.9, where 1 is the maximum). Particulars: HepG2 Attagene TRANS-FACTORIAL M19 internal marker reporter. The procedure, abridged: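 After transfection of HepG2 with GAL4-UAS-driven reporter constructs, cells are dosed for 24 h. Total RNA is reverse-transcribed, reporter sequences PCR-amplified and labelled, then HpaI-digested and sized by capillary electrophoresis.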

Experiment [8] is described as follows: ATG_GAL4_TRANS: Attagene TRANS-FACTORIAL HepG2 Assay for GAL4 (Internal Marker) (AID 2282976; active = hit-call score of the fitted dose curve at least 0.9, where 1 is the maximum). As to conditions: HepG2 Attagene TRANS GAL4 internal marker reporter. The procedure, abridged: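 RT-PCR/capillary electrophoresis readout of reporter mRNA. HepG2, transient MRTU transfection (GAL4-UAS reporters), 24 h compound exposure. Background-control endpoint, positive direction vs DMSO baseline.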

The target of experiment [9] is Steroid hormone receptor ERR1 (Homo sapiens) (UniProt P11474). Kind of experiment: ATG_ERRa_TRANS: Attagene TRANS-FACTORIAL HepG2 Assay for human Estrogen-Related Receptor alpha (ERRa) (AID 2282971; active = hit-call score of the fitted dose curve at least 0.9, where 1 is the maximum). As to conditions: HepG2 Attagene TRANS reporter, ERRa transactivation. The procedure, abridged:
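Transfected HepG2, 24 h dosing, ERRa-Gal4 chimera driving GAL4-UAS reporter. Readout: reporter mRNA via RT-PCR plus capillary electrophoresis (fluorescence). Positive direction vs DMSO control.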

The target in experiment [10] is Estrogen-related receptor gamma (Homo sapiens) (UniProt P62508). Kind of experiment: ATG_ERRg_TRANS: Attagene TRANS-FACTORIAL HepG2 Assay for human Estrogen-Related Receptor gamma (ERRg) (AID 2282977; active = hit-call score of the fitted dose curve at least 0.9, where 1 is the maximum;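 also: hits increase reporter signal over DMSO so potencies reflect activators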). As to conditions: HepG2 Attagene TRANS reporter, ERRg transactivation. The procedure, abridged: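 Induction of reporter transcripts through a chimeric NR-Gal4 protein is quantified in transfected human HepG2 liver cells after 24 h chemical exposure, using RT-PCR with capillary electrophoresis detection and DMSO as baseline.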

Records with an inconclusive call do not appear. The source made the active and inactive calls. The calls were made as follows, unless noted: active = hit-call score of the fitted dose curve at least 0.9, where 1 is the maximum; inactive = score below 0.9.

Sequence of Nuclear receptor subfamily 1 group I member 3 (Homo sapiens) (Q14994 whole entry, looked up, the tested form may be a part): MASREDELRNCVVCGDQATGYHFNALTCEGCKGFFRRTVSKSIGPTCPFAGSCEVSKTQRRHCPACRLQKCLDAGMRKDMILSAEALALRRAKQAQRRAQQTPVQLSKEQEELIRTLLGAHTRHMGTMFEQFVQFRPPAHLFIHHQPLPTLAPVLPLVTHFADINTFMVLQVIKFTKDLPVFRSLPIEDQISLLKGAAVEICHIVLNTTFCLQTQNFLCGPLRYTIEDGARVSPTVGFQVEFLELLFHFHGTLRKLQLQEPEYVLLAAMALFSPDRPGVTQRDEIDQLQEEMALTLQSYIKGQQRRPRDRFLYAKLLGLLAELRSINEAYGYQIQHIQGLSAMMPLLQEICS
Sequence of Androgen receptor (Homo sapiens) (P10275 whole entry, looked up, the tested form may be a part): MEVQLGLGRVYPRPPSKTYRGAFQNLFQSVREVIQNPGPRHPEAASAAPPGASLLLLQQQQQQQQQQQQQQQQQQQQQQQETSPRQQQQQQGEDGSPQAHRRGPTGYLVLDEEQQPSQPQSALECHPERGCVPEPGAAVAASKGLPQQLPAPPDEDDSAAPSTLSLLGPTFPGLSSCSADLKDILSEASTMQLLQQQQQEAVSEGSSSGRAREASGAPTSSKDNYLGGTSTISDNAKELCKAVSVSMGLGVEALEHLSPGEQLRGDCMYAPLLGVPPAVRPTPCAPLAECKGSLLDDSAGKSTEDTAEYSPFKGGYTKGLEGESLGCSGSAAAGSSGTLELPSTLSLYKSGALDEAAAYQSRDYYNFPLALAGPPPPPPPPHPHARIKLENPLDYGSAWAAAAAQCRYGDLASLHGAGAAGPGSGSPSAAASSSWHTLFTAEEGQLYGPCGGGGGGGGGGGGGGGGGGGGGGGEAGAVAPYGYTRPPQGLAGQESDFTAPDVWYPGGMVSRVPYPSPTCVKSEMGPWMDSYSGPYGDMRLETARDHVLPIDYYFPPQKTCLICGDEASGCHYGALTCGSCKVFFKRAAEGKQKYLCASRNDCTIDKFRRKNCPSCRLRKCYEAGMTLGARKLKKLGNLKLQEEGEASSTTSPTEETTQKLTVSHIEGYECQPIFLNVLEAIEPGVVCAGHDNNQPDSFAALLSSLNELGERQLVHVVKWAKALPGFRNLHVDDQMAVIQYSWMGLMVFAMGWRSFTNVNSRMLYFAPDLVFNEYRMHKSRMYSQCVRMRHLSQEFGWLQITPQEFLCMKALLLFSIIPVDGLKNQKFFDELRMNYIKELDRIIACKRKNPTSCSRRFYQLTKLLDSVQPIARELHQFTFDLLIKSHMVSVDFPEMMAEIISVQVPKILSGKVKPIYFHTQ
Sequence of X-box-binding protein 1 (Homo sapiens) (P17861 whole entry, looked up): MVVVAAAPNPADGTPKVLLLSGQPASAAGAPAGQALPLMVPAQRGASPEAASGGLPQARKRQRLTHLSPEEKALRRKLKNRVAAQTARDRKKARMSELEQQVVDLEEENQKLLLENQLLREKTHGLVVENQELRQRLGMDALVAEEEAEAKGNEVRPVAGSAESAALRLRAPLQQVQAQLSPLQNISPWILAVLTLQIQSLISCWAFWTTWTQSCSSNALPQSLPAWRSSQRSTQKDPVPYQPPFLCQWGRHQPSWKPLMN
Sequence of Steroid hormone receptor ERR1 (Homo sapiens) (P11474 whole entry, looked up, the tested form may be a part): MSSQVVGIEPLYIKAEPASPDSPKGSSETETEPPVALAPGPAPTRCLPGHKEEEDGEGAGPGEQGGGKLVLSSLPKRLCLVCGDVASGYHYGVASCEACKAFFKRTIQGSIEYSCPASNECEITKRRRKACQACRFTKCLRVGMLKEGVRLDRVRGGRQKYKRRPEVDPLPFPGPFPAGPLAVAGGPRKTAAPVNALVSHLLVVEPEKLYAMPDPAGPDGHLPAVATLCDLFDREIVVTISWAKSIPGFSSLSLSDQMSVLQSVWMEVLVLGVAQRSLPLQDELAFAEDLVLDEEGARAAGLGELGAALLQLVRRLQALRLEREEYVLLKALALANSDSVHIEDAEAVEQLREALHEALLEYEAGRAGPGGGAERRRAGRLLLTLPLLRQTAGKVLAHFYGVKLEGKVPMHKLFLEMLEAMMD
Sequence of Estrogen-related receptor gamma (Homo sapiens) (P62508 whole entry, looked up, the tested form may be a part): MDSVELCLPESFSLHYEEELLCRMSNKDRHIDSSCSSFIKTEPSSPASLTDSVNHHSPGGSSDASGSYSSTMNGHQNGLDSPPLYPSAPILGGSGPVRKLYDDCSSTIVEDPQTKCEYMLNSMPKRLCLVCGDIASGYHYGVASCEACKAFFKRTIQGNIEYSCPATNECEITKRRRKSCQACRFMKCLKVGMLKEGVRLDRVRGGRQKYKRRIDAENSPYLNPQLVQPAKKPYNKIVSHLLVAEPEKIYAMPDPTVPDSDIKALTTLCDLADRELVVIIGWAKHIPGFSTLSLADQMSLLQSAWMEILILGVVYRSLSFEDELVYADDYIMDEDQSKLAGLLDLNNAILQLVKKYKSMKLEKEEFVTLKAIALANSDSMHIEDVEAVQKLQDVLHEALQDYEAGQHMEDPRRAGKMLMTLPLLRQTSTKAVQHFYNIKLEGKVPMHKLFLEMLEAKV

Turning to `CCCCC(CC)COC(=O)c1ccc(C(=O)OCC(CC)CCCC)c(C(=O)OCC(CC)CCCC)c1` (centres undefined), the outcome in [1], in experiment [2], in experiment [3], in [4], in experiment [5] and in experiment [6] was inactive. For the same molecule, the result in experiment [7] and in experiment [8] was inactive.

Take `C1=Cc2cccc3cccc1c23`: the molecule was called inactive in experiment [1], in [2], in [3], in [4] and in [5].

As to `CC(O)CCO` (centres undefined), the molecule was called inactive in [1], in [2], in experiment [3], in experiment [4] and in experiment [5].

`O=[N+]([O-])c1ccc(Oc2ccc(Cl)cc2Cl)cc1`: the call in [1], in experiment [4], in [9], in experiment [5], in experiment [7] and in [8] was inactive. Besides, the figures for the AC50 in experiment [2] and in experiment [3] were 100 µM (active) and 27.3 µM (active), respectively.

As for `Clc1ccc(C(c2ccc(Cl)cc2)C(Cl)Cl)cc1`, the molecule was classed as inactive in experiment [1], in experiment [2], in experiment [4], in [7] and in experiment [8]. Besides, the AC50 was 15.7 µM (active) in experiment [3] and 56.2 µM (active) in [5].

Take `c1ccc2c(c1)oc1ccccc12`: the molecule was classed as inactive in [1], in experiment [2], in experiment [3], in experiment [4], in experiment [5] and in experiment [8].

Regarding `c1ccc(N=Nc2ccccc2)cc1`, the molecule was classed as inactive in [1], in experiment [2], in [3], in experiment [4], in experiment [9] and in experiment [5]. Besides, the molecule was called inactive in [8].

On to `O=[N+]([O-])C(Br)(CO)CO`, for which the result in experiment [1], in [4] and in [6] was inactive. Further, the figures for the concentration at half-maximal activity (AC50) in [2], in [3] and in [5] were 23.4 µM (active), 127 µM (active) and 145 µM (active), respectively.

As for `O=C1CCCO1`, the molecule was classed as inactive in experiment [1], in [2], in [3], in [4], in [5] and in [6]. Also, the outcome in experiment [8] and in experiment [10] was inactive.

Regarding `c1ccc(NNc2ccccc2)cc1`, the outcome in experiment [1], in experiment [2], in experiment [3], in experiment [5] and in experiment [7] was inactive.

Take `CCCCCOC(=O)c1ccccc1C(=O)OCCCCC`: the molecule was classed as inactive in experiment [1], in [2], in experiment [4], in [5] and in [8]. Moreover, the half-maximal activity concentration (AC50) in experiment [3] is 89.8 µM (active).

With `c1ccc2c(c1)-c1cccc3cccc-2c13`, the outcome in experiment [1], in experiment [2], in [3], in experiment [4], in [5] and in [8] was inactive.

Regarding `O=Cc1ccco1`, the molecule was called inactive in experiment [1], in [2], in [3], in [5] and in experiment [7].

Regarding `Clc1ccc(C(c2ccc(Cl)cc2)C(Cl)(Cl)Cl)cc1`, the outcome in [1], in experiment [2], in experiment [3], in experiment [9], in experiment [5] and in experiment [7] was inactive. Further, the result in experiment [8] was inactive.

Regarding `CO[C@@H]1[C@H](OC(=O)NC(=O)CCl)CC[C@]2(CO2)[C@H]1[C@@]1(C)O[C@@H]1CC=C(C)C`, the molecule was classed as inactive in [1], in experiment [2], in experiment [3], in [6] and in [10]. Also, in experiment [5], the AC50 is 30.9 µM (active).

Turning to `CN(C)c1ccc(C(=O)c2ccc(N(C)C)cc2)cc1`, the call in [1], in experiment [2], in experiment [3], in [5] and in experiment [7] was inactive.

`c1ccc(C2CO2)cc1` (centres undefined): the outcome in [1], in [2], in experiment [3], in experiment [5] and in experiment [7] was inactive.

For the molecule `C=CCc1ccc2c(c1)OCO2`, the call in experiment [1], in [2], in experiment [3] and in [5] was inactive.

Regarding `OCCCBr`, the outcome in experiment [1], in experiment [2], in [3], in [9] and in [5] was inactive.

For orientation: AC50 means the midpoint of the concentration-response curve, whichever way the signal moves.
